Experimental data reported in PubChem BioAssay (NCI).
The panel holds about 83,000 compounds, 20% with a hit somewhere; the sample as a whole holds those more often.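 48-hour exposure, single concentration, 96-well plates; percent growth endpoint where 0 means no net growth. Active: below 10.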 Unmarked numbers belong to inactive results. The source made the active and inactive calls.

What follows are compounds tested on PC-3 prostate (assay: NCI-60 one-dose screen, 48 h (100 = growth as untreated, 0 = no growth, -100 = all killed)). Details: 10 µM unless noted.
Experimental: Growth inhibition of the PC-3 human tumor cell line is measured as a screen for anti-cancer activity. Cells are grown in 96 well plates and exposed to the test compound for 48 hours. Compounds are tested at a single concentration, which is 10^-5 M for most compounds. The reported endpoint is percent growth (GI% or GIPRCNT), where numbers from 0 - 100% represent growth inhibition, and numbers from -100% - 0 represent cell death. For example, a value of 40 represents 60% growth inhibition. A value of 0 means no net growth occurred over the course of the experiment. A value of -40 indicates 40% of cells at the beginning of the experiment died by the end of the experiment. A value of -100 means all cells are dead at the end of the experiment.
NCI-60 Human Tumor Cell Lines Screen was performed using the standard one-dose NCI protocol, which is described in more detail at https://dtp.cancer.gov/discovery_development/nci-60/default.htm.
Compounds with GIPRCNT values below 10 were considered active. Activity score was based on GIPRCNT using the following formula: […]
Score is 0 for GIPRCNT values of 100 or above, 50 for GIPRCNT values of 0, and 100 for GIPRCNT values of -100.

Compound	growth
CCCCSC1=C(Cl)CN(c2ccccc2)C1=O	103%
COc1ccc(C(=O)c2c(N)c(C#N)cn2-c2ccc(Cl)cc2Cl)cc1	95.7%
CNC(=O)c1cc(-c2ccc(NC(=S)Nc3cccc(C(F)(F)F)c3)cc2)nc2cccnc12	96.1%
CCNC(=O)Oc1ccc(/C(=C(/C)c2ccc(OC)cc2)c2ccc(OCCN3CCCCCC3)cc2)cc1	31.3%
O=C(/C=C/c1cccc(F)c1)c1cccc(OCCCOc2cccc(C(=O)/C=C/c3cccc(F)c3)c2)c1	36.9%
CC(C)Sc1nc(-c2ccccc2)c(C#N)c(N2CCOCC2)n1	82%
CCc1nnc(NC(=O)c2cc(-c3ccc(Cl)cc3Cl)oc2C)s1	82.7%
N#Cc1c(-c2cccs2)c(C#N)c(=O)n(Cc2nc3ccccc3[nH]2)c1N	97.4%
Cc1ccc(/C=N/Nc2nc(Nc3ccccc3)nc(Nc3ccc(S(N)(=O)=O)cc3)n2)cc1	66.8%
CCCCCCN1C=C/C(=C\C(=O)n2ccc3ccccc32)c2ccccc21	58.6%
CC1=C(C)C(=O)C(Nc2cccc(C(=O)OC(C)(C)C)c2)=CC1=O	76.7%
O=C(Nc1ccccc1)Nc1nc2ccc([N+](=O)[O-])cc2[nH]1	45.8%
O=C(CCCCCCNC(=O)C(O)(O)C(F)(F)F)Nc1nc2ccccc2s1	34.6%
CN(C)CCCOc1ccc(C(=C(c2ccccc2)C2CCCC2)c2ccc(OCCCN(C)C)cc2)cc1	-65.5% (active)
COc1ccc2[nH]cc(-c3nn4cc(-c5ccncc5)nc4s3)c2c1	45.7%
COc1ccc2sc(NC(=O)CCCCCCNC(=O)C(O)(O)C(F)(F)F)nc2c1	34.1%
O=C(N/N=C\c1ccc([N+](=O)[O-])cc1)c1ccc2nc(-c3ccc(Br)cc3)[nH]c2c1	25%
CC1=C(C)C(=O)C(Nc2ccc3c(c2)OCCO3)=C(Br)C1=O	86%
O=[N+]([O-])c1ccc(NC(=S)NNC(=S)Nc2ccc(F)cc2)cc1	76.5%
CC(=O)Nc1ccccc1-c1nc2ccccc2s1	102%

Compound	growth
O=C(/C=C/c1ccccc1)c1cccc(O)c1	94.2%
C=C1CCc2nc(SCC(=O)O)ccc2N1	104%
CCOC(=O)c1cccc(NC2=C(Cl)C(=O)C(C)=C(C)C2=O)c1	85.6%
O=C(CSc1nc2ccccc2c(=O)n1-c1ccccc1)N/N=C/c1ccc(Oc2ccc(Br)cc2)cc1	71.8%
Fc1ccc(-c2cn3c(-c4c[nH]c5ccc(Br)cc45)csc3n2)cc1	73.6%
COc1cc(C(=O)c2cc(C(C)=O)c3ccc(C)cn23)cc(OC)c1OC	55.6%
CCc1cccc2c3c(sc12)C(c1ccc(F)cc1)C(C#N)=C(/N=C/c1ccc(Cl)cc1)O3 (stereo not given)	21.7%
COc1cccc(N2CCN(C3=C(Cl)C(=O)c4ncccc4C3=O)CC2)c1	78.7%
COc1ccc([C@@H]2C(=O)N(c3cc(OC)c(OC)c(OC)c3)[C@H]2c2ccc(OC)c(O)c2)cc1	29.8%
CC1(C)CC[C@]2(C(=O)O)CC[C@]3(C)C(=CC[C@@H]4[C@@]5(C)CC[C@H](NOCCCN)C(C)(C)[C@@H]5CC[C@]43C)[C@@H]2C1	65.3%
Brc1ccc(-c2cc(-c3ccc4c(c3)OC=CO4)n[nH]2)s1	101%
CC(=O)N1N=C(c2cc3ccccc3oc2=O)CC1c1cn(-c2ccccc2)nc1-c1ccc(C)cc1 (stereo not given)	93%
COc1ccc2c(c1)c(-c1nn3cc(-c4ccncc4)nc3s1)cn2C	71.2%
C#Cc1nc(/C=C\CCCCCCC(=O)NO)cs1	66.9%
N/C(=N\C(N)=N\c1nc2ccccc2s1)c1ccc(Cl)cc1	43.9%
C#CCN(C)CCCOc1ccc(NC(=O)CCCCCCC(=O)NO)cc1Cl	26.5%
COC(=O)CCCNCCCn1ccc2cc(NCc3cccc(-c4ccccc4)c3C)ccc21	58.4%
COc1ccccc1/C=C1\Oc2ccc(O)c(O)c2C1=O	98.7%
O=[N+]([O-])c1ccc(NC(=S)NNC(=S)Nc2ccc(Br)cc2)cc1	75.3%
COc1cc2cc(Oc3ccc(NC(=O)c4cc(C(F)(F)F)cc(C(F)(F)F)c4)cc3)c(C)nc2cc1OCCN1CCOCC1	41.7%
